Structures are written as SMILES.

The test concerns the target Shiga toxin 2 (Escherichia coli O157:H7) (UniProt P09385+P09386). Nature of the test: E. coli 0.157:H7 Shiga Toxin SOP - stx2 screening assay. Particulars: 30 µM. On the set-up: scale not given: direction of the effect not stated beside the values. Type of test: functional.
Regarding `CCN(CC)C(=O)CCc1c(C)nc2cc(O)nn2c1C`, the Percent Effect is -6.53%.

With `CNC(=O)c1ccc(C2CN(C(=O)c3cncs3)CCO2)nc1` (stereo unspecified), the Percent Effect was -3.71%.

Turning to `COc1cccc(S(=O)(=O)NC(=O)COc2c(C)cccc2C)c1`, the Percent Effect was found to be 6.76%.

Turning to `COc1ccc(C2CC(=O)Oc3cc(C)[nH]c(=O)c32)cc1` (stereo unspecified), the Percent Effect is -8.78%.

For the compound `CC(Nc1cccc(CN2CCOC2=O)c1)C(=O)Nc1ccccc1F` (stereo unspecified), the Percent Effect is -24.4%.

For `Cc1nn(C)c(N2CCOCC2)c1CNC(C)c1cccnc1` (stereo unspecified), the Percent Effect was 9.24%.

With `Cc1ccc(=O)n(CC2(O)CCN(Cc3ccsc3)CC2)n1`, the Percent Effect is 12.7%.

On to `O=C(Cn1nc(-c2ccc(F)cc2)oc1=O)Nc1ccccc1`, for which the Percent Effect is -19.2%.

Regarding `CC(C)n1ccc(-c2cc(C(=O)N3CCCC3)c3ccccn23)n1`, the Percent Effect was -41.4%.

Consider `c1cnc2c(c1)cc([C@H]1CCCO1)n2CCN1CCOCC1`, for which the Percent Effect is 12.7%.

As for `O=C(Cn1cnnn1)N1CCCCC1Cn1cccn1` (stereo unspecified), the Percent Effect worked out at 9.78%.

With `CC(=O)Nc1nc(C(=O)N2CCCC2Cn2cc(C)cn2)cs1` (stereo unspecified), the Percent Effect turned out to be 20.3%.

In the case of `CCn1nc(C)c2nc(C(C)C)nc(NCCOC)c21`, the Percent Effect is -4.71%.

For the compound `CN1N=C(C(=O)N(Cc2ccco2)C2CC2)CCC1=O`, the Percent Effect was 1.36%.

`Cc1noc(C(C)N2CCN(CC(=O)N3CCOCC3)CC2)n1` (stereo unspecified): the Percent Effect was -0.00886%.

As for `O=C(c1cc(C2CC2)[nH]n1)N1CCN(Cc2ccsc2)CC1`, the Percent Effect was -27.3%.

For the compound `Cc1cccnc1NC(=O)CC1(Cn2cnnn2)CCCCC1`, the Percent Effect is 2.81%.

For the compound `CCNC(=O)N1CCCC(c2noc(CC)n2)C1` (stereo unspecified), the Percent Effect came out at 17.9%.

As for `Cc1cc(OCC(=O)NS(=O)(=O)c2c(C)noc2C)ccc1Cl`, the Percent Effect came out at 13.3%.

In the case of `COc1ccc(CN2CCCC(Nc3cccc(F)c3)C2)cc1O` (stereo unspecified), the Percent Effect is 5.84%.

For the compound `CCc1cnc(C)nc1NCCN1CCCCCC1`, the Percent Effect is -69.6%.

These data come from ChEMBL document CHEMBL3988442, “University of Dundee, Small-Polar-MMV Screening Library” (2021).
